The source made the active and inactive calls.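 Rule for the calls: active = fold shift of 2 or more as potentiator, or 0.5 or less as blocker, so actives lie on both sides; inactive = fold shift between 0.5 and 2.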

Consider one compound from PubChem BioAssay AID623891 (Vanderbilt Specialized Chemistry Center, 2012).

This experiment has as its target Metabotropic glutamate receptor 6 (Homo sapiens) (UniProt O15303). Put plainly: off-target activity at human mGlu6, profiling panel, selectivity assay for mGlu4 lead optimization, cell-based, thallium flux (AID 623891). Conditions: mGlu6 cells, glutamate CRC fold shift, at 10 µM.

Metabotropic glutamate receptor 6 (Homo sapiens), sequence (O15303 whole entry, looked up): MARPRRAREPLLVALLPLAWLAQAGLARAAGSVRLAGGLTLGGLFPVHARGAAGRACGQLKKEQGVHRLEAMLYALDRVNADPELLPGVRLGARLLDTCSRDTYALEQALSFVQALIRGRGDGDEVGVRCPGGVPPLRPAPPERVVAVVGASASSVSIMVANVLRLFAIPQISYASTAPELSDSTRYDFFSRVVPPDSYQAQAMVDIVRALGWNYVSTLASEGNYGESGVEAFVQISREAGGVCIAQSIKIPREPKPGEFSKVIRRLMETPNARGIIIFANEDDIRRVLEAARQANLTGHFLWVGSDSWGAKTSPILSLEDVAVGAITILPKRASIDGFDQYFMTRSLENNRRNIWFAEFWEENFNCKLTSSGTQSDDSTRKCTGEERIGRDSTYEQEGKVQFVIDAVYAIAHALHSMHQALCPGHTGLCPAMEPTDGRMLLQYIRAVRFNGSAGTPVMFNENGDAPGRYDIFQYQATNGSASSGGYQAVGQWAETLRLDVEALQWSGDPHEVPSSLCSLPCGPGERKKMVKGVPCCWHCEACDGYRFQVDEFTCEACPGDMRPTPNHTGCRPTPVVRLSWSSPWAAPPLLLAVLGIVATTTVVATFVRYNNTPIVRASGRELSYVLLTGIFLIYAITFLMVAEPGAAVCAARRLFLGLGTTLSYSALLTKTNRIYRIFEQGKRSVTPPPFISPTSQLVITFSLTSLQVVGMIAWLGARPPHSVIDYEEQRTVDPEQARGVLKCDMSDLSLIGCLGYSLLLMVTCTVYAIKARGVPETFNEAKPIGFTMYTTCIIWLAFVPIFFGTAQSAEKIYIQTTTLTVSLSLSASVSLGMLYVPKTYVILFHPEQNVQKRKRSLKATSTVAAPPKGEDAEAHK

As to `O=C(Nc1cccc(Cl)c1)c1ccccn1`, the fold shift was 4.27 (active).
